Data on 6 compounds can be found in PubChem BioAssay (NCI).

Where “and” joins values, the source holds several entries; their conditions need not be identical. Equal values may be shown once. This is part of a sample that, as a whole, favours compounds with a hit. Of some 83,000 tested, about 20% had one in any assay.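 Method: cells in 96-well plates; compound added at one concentration; 48 h incubation; percent growth measured; values under 10 scored active.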 A number with no mark means an inactive call. Calls of active or inactive are those of the source.

Among the test systems are NCI-H23 lung; NCI-H226 lung; NCI-H322M lung; HOP-62 NSCLC; NCI-H460 lung; HOP-92 NSCLC; NCI-H522 lung; A549/ATCC NSCLC; 786-0 renal; COLO 205 colon; DU-145 prostate; K-562 leukemia; MALME-3M melanoma; MDA-MB-231 breast; RXF 393 renal; SF-268 CNS; SF-295 CNS; SF-539 CNS; UACC-257 melanoma; M14 melanoma.
Common to all, as to assay: NCI-60 one-dose screen, 48 h (100 = growth as untreated, 0 = no growth, -100 = all killed)
Holding throughout (details): 10 µM unless noted

Turning to `COc1ccc2nccc(Cl)c2c1`, the growth in the experiment on NCI-H23 lung is 98.4%; in the experiment on NCI-H226 lung, 85.1%; in the experiment with NCI-H322M lung, 97.1%; with HOP-62 NSCLC, 98.4%; in the experiment with NCI-H460 lung it was 109%; in the experiment with HOP-92 NSCLC, 98.7%. The growth in the experiment on NCI-H522 lung was 90.7%; in the experiment on A549/ATCC NSCLC, 91.9%; in the experiment with 786-0 renal, 94.7%; in the experiment on COLO 205 colon, 105%; with DU-145 prostate it was 101%; in the experiment with K-562 leukemia, 110%. Moreover, the growth in the experiment on MALME-3M melanoma is 103%; with MDA-MB-231 breast it was 102%; with RXF 393 renal it was 105%; in the experiment on SF-268 CNS, 92.8%; in the experiment on SF-295 CNS it was 107%; with SF-539 CNS, 104%. Moreover, the growth with UACC-257 melanoma is 91.9%; in the experiment on M14 melanoma, 107%.

Regarding `C/C(CC(C)C)=N/NC(N)=S`, the growth was 88.8% in the experiment with NCI-H23 lung; 85.8% in the experiment on NCI-H226 lung; 96.9% with NCI-H322M lung; 99.4% in the experiment on HOP-62 NSCLC; 102% with NCI-H460 lung; 78.2% in the experiment on HOP-92 NSCLC. In addition, the growth in the experiment on NCI-H522 lung was 95.2%; with A549/ATCC NSCLC, 83.6%; in the experiment with 786-0 renal, 107%; in the experiment with COLO 205 colon, 102%; in the experiment with DU-145 prostate, 92.2%; in the experiment with K-562 leukemia it was 56.2%. Further, the growth with MALME-3M melanoma was 81.4%; in the experiment on MDA-MB-231 breast, 100%; with RXF 393 renal, 108%; in the experiment with SF-268 CNS it was 88.8%; with SF-295 CNS it was 84.3%; with SF-539 CNS, 105%. Besides, the growth with UACC-257 melanoma was 74.4%; with M14 melanoma, 84.4%.

With `CCCCCCC(C)CC1=C(O)c2ccccc2C(=O)C1=O` (stereo not given), the growth was 42.2% with NCI-H23 lung; 37.3% in the experiment on NCI-H226 lung; 51.7% in the experiment on NCI-H322M lung; 59.3% with HOP-62 NSCLC; 14.3% with NCI-H460 lung; 67% in the experiment with HOP-92 NSCLC. Further, the growth was 56.2% with NCI-H522 lung; 36% with A549/ATCC NSCLC; 27.1% with 786-0 renal; 80.2% with COLO 205 colon; 45.2% in the experiment on DU-145 prostate; 31.1% with K-562 leukemia. Also, the growth was 54.9% in the experiment on MALME-3M melanoma; 66.2% in the experiment with MDA-MB-231 breast; 60% in the experiment on RXF 393 renal; 53.2% with SF-268 CNS; 35.4% with SF-295 CNS; 34% in the experiment on SF-539 CNS. Further, the growth was 38.2% in the experiment with UACC-257 melanoma and 44.1% in the experiment on M14 melanoma.

Take `CCOC(=O)C1=C(C)NC(C)=C(C(=O)OCC)C1`: the growth in the experiment on NCI-H23 lung is 103% and 92.2%; in the experiment with NCI-H226 lung, 96.7% and 96.4%; in the experiment with NCI-H322M lung it was 108% and 102%; in the experiment with HOP-62 NSCLC, 117% and 91.3%; in the experiment with NCI-H460 lung, 107% and 98.2%; with HOP-92 NSCLC, 79.2% and 89.5%. In addition, the growth in the experiment on NCI-H522 lung was 104% and 106%; in the experiment on A549/ATCC NSCLC, 104% and 99%; with 786-0 renal, 117% and 87.5%; in the experiment with COLO 205 colon, 126% and 96.4%; in the experiment on DU-145 prostate, 109% and 110%; in the experiment with K-562 leukemia, 127% and 110%. The growth was 110% and 99.7% with MALME-3M melanoma; 93.5% and 117% in the experiment with MDA-MB-231 breast; 103% in the experiment with RXF 393 renal; 104% and 111% in the experiment with SF-268 CNS; 82.6% and 95.7% with SF-295 CNS; 90.8% and 95.6% in the experiment with SF-539 CNS. The growth was 105% and 102% in the experiment with UACC-257 melanoma; 162% and 98% in the experiment with M14 melanoma.

With `COc1cc(C2c3cc4c(cc3C(OC(=O)C[n+]3ccccc3)C3COC(=O)C23)OCO4)cc(OC)c1OC` (stereo not given), the growth was 20.8% with NCI-H23 lung; 22.5% in the experiment with NCI-H226 lung; 33% in the experiment with NCI-H322M lung; 19.3% in the experiment with HOP-62 NSCLC; 4.91% (active) in the experiment on NCI-H460 lung; 71.5% in the experiment on HOP-92 NSCLC. Further, the growth with NCI-H522 lung is -23.4% (active); with A549/ATCC NSCLC, 7.1% (active); with 786-0 renal, 25.8%; in the experiment with COLO 205 colon it was -56.3% (active); with DU-145 prostate it was -40.1% (active); in the experiment with K-562 leukemia, 6.79% (active). Moreover, the growth with MALME-3M melanoma is 59%; in the experiment with MDA-MB-231 breast, -2.88% (active); with RXF 393 renal it was 41.1%; in the experiment with SF-268 CNS, 8.83% (active); with SF-295 CNS, 1.14% (active); with SF-539 CNS, -9.3% (active). In addition, the results for the growth in the experiment with UACC-257 melanoma and in the experiment with M14 melanoma were 55.1% and 7.72% (active), respectively.

On to `O=S(=O)(O)c1ccc2cc(O)ccc2c1`, for which the growth with NCI-H23 lung is 98.3%; in the experiment on NCI-H226 lung, 98%; with NCI-H322M lung it was 99.2%; in the experiment with HOP-62 NSCLC, 99.7%; in the experiment on NCI-H460 lung it was 102%; in the experiment with HOP-92 NSCLC, 88.8%. For the same compound, the growth is 90% with NCI-H522 lung; 111% in the experiment on A549/ATCC NSCLC; 104% in the experiment with 786-0 renal; 103% with COLO 205 colon; 112% in the experiment on DU-145 prostate; 103% in the experiment on K-562 leukemia. The growth is 101% in the experiment with MALME-3M melanoma; 108% with MDA-MB-231 breast; 109% in the experiment with RXF 393 renal; 106% with SF-268 CNS; 110% in the experiment on SF-295 CNS; 102% with SF-539 CNS. The figures for the growth in the experiment with UACC-257 melanoma and in the experiment on M14 melanoma were 105% and 103%, respectively.
